Structures are written as SMILES. Several values for one entry are separate records, joined by “and”; a condition that tells them apart may be missing. Equal values may be shown once. Out of some 16,000 compounds screened, about 5,100 (32%) were called active. Inconclusive results (about 25%) are left out. Calls come from the whole dose curve; as a rule, active = well fitted curve in the direction sought with a large enough effect; inconclusive = small, poorly fitted or top-dose-only effect, or effect the other way; inactive = no such curve, though single readings can be large or run the other way. Some of the results follow.
% is set by controls: 0 for no effect and ±100 for the full control effect.

Cytochrome P450 3A4 (Homo sapiens), sequence (P08684 whole entry, looked up): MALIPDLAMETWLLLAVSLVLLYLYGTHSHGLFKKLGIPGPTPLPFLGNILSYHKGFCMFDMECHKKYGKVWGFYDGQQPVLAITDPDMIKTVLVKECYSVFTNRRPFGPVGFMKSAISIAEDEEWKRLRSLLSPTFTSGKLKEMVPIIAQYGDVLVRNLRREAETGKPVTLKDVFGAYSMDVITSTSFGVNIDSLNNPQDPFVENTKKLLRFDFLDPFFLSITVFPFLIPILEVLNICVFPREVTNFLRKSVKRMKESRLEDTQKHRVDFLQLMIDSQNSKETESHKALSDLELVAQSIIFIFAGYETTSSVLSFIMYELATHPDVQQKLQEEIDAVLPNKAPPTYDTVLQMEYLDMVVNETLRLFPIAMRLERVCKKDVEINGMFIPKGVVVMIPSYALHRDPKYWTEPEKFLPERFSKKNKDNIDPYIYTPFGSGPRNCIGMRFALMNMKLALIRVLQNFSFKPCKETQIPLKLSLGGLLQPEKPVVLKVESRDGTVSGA

This experiment concerns the target Cytochrome P450 3A4 (Homo sapiens) (UniProt P08684). Nature of the experiment: Cytochrome panel assay with activity outcomes. Particulars: recombinant CYP, pro-luciferin dealkylation, luminescence, p450-cyp3a4; series mostly up to 57.1 µM.
For the molecule `Cc1cc(Nc2ccccc2)nc(N)n1`, the AC50 entry is “inactive”.

`Cc1cc(NC(=O)C2=C(O)c3ccccc3S(=O)(=O)N2C)no1`: the activity, negative = inhibition was -4.95% [at 25.6 µM] (inactive).

As for `COC(=O)C(NNc1ccccc1)(NC(=O)c1ccccc1F)C(F)(F)F` (centres undefined), the AC50 was 1.58 µM (active).

With `COc1cccc(-c2ccc3ncnc(NCc4cccs4)c3c2)c1`, the AC50 is 7.94 µM (active).

On to `Cc1cccc(C(=O)NC(=S)N2CCN(C)CC2)c1`, for which the AC50 result was “inactive”.

Regarding `Clc1ccccc1-c1nc(NCCN2CCOCC2)c2ccccc2n1`, the AC50 is 15.8 µM (active).

`N/C(=N\OC(=O)Cc1ccc(Cl)cc1)c1cccnc1`: the AC50 was 0.794 µM (active).

`CC(=O)OC[C@@H]1O[C@@H](O/N=C2/C[C@@H](O)[C@@H](O)[C@@H]3[C@@H]4C(=O)N(C5CCCCC5)C(=O)[C@H]4CC[C@H]23)[C@H](OC(C)=O)[C@H](OC(C)=O)[C@@H]1OC(C)=O`: the activity, negative = inhibition was -4% [at 11.4 µM] (inactive).

As to `COc1ccc2nc(SCC(=O)NN)cc(C)c2c1`, the AC50 was 2.82 µM (active).

Turning to `CCN1C(=O)[C@H]2[C@H]3[C@H](O)[C@H](O)C/C(=N/OC[C@@H](O)[C@H]4O[C@H]5OC(C)(C)O[C@H]5[C@@H]4O)[C@@H]3CC[C@@H]2C1=O`, the activity, negative = inhibition was -16.2% [at 11.4 µM] (inactive).

Turning to `O=S(=O)(c1ccccc1)N1CCC2(CCN(Cc3ccncc3)CC2)CC1`, the AC50 is 3.98 µM (active).

Regarding `CC[N+](C)(CC)CCOC(=O)C1c2ccccc2Oc2ccccc21`, the AC50 entry is “inactive”.

For `CCNc1ncc2nc(-c3cn(C)c4ccccc34)c(=O)n(Cc3cccc(OC)c3)c2n1`, the half-maximal activity concentration (AC50) was 3.98 µM (active).

Take `CSc1nc(Cl)cc(N(CCO)CCO)n1`: the AC50 entry was “inactive”.

With `Cc1noc(C)c1-c1nc(Nc2ccc(F)cc2)c2ccccc2n1`, the AC50 entry is “inactive”.

With `CC(C)(C)[Si](C)(C)c1c2c(nc3ccc(OCc4ccccc4)cc13)-c1cccc(=O)n1C2`, the AC50 was 15.8 µM (active).

Consider `CN[C@H]1[C@@H](O[C@@H]2[C@H](O[C@@H]3[C@@H](O)[C@@H](O)[C@@H](N=C(N)N)[C@@H](O)[C@@H]3N=C(N)N)O[C@H](C)[C@@]2(O)C=O)O[C@@H](CO)[C@@H](O)[C@H]1O`, for which the activity, negative = inhibition is -11.4% [at 25.6 µM] (inactive).

Turning to `O=C(Nc1cccc2ccccc12)/C(=C/c1ccc([N+](=O)[O-])cc1)NC(=O)c1ccccc1`, the AC50 is 1.12 µM (active).

As for `C/C(CCN1CCCCc2nc(C)c(C)cc21)=N\O[C@@H](C)c1cn([C@H](CO)Cc2ccccc2)nn1`, the AC50 was 3.98 µM (active) and 5.01 µM (active).

As for `CCOC(=O)[C@H](N)/C=C(\C)CP(=O)(O)O`, the AC50 result is “inactive”.

For `O=C(O)[C@H](CCc1ccccc1)N1C(=O)c2ccccc2C1=O`, the activity, negative = inhibition is 9.26% [at 11.4 µM] (inactive).

`O=S(=O)(c1cccc2c(Cl)cccc12)N1CCCNCC1`: the AC50 was 5.01 µM (active) and 3.98 µM (active).

On to `O=C(CSc1nc2ccccc2s1)N1c2ccccc2Sc2ccccc21`, for which the AC50 was 11.2 µM (active).

As to `C[C@H](N)CCCC(C)(C)O`, the activity, negative = inhibition is -5.82% [at 25.6 µM] (inactive).

As to `N#Cc1cc(N)ccc1Sc1ccc(Cl)cc1`, the AC50 was 5.62 µM (active).

With `CCOC(=O)c1c(C)n(C)c2ccc(OC(=O)c3ccco3)cc12`, the AC50 is 15.8 µM (active).

On to `Cc1ccc(/C=C/C2=Cc3c(sc(NC(=O)CSc4n[nH]c(N)n4)c3C#N)C(C)(C)C2)o1`, for which the AC50 is 14.1 µM (active).

Regarding `Fc1ccc(SCCc2ccncc2)cc1`, the half-maximal activity concentration (AC50) was 3.55 µM (active).

With `CCNC(=O)NC1(C(=O)Nc2ccc3c(c2)OCCO3)CCCCC1`, the AC50 entry was “inactive”.

For `CO[C@H]1C[C@@H]2C[C@H](O)C[C@@H](CC(=O)O[C@@H](/C=C\CC(C)C)C[C@@H]3CC[C@H](C)[C@@H](C1)O3)O2`, the activity, negative = inhibition was -7.29% [at 11.4 µM] (inactive).

In the case of `CCOc1ccc(N=C2NC(=O)C(CC(=O)O)S2)cc1` (centres undefined), the AC50 entry was “inactive”.

Regarding `Cc1cccc(/C=N\Nc2cn[nH]c(=O)c2Cl)c1`, the AC50 is 15.8 µM (active).

As to `Cc1cc(NC(=O)c2cc(C(C)C)on2)no1`, the AC50 result was “inactive”.

Turning to `Cc1cc(C(=O)CSc2nnc(N)s2)c(C)n1CCc1ccc(F)cc1`, the AC50 was 0.316 µM (active).

For `O=C(O)[C@H](CCc1ccccn1)c1ccccc1`, the activity, negative = inhibition is 0.483% [at 11.4 µM] (inactive).

Turning to `COC(=O)c1cc(NC(=O)CC2NC3CCCCC3NC2=O)cc(C(=O)OC)c1` (centres undefined), the AC50 is 28.2 µM (active).

As for `CC(=O)C[C@H](O)[C@@H](NC(=O)OC(C)(C)C)C(C)C`, the activity, negative = inhibition is -26.2% [at 11.4 µM] (inactive).

For `O=C(CSCC(=O)OCn1nnc2ccccc2c1=O)Nc1ccc(Cl)cc1`, the AC50 was 22.4 µM (active).

Regarding `Cn1c(C(=O)Nc2ccccc2)cc2sccc21`, the AC50 was 25.1 µM (active).

Take `COc1cccc(CNCCNC(=O)c2nonc2N)c1`: the AC50 entry is “inactive”.

Consider `CCC(Sc1nc2cc3c(cc2c(=O)n1Cc1ccco1)OCO3)C(=O)Nc1ccccc1OC` (centres undefined), for which the AC50 is 1.58 µM (active).

Regarding `N#Cc1c2n(c3c(=S)nc[nH]c13)CCCCC2`, the activity, negative = inhibition is 9.26% [at 2.29 µM] (inactive).

For `CCN(CC)c1ccc(SS(=O)(=O)O)cc1`, the AC50 result was “inactive”.

Take `COc1cc(Cl)c(CC(=O)c2c[nH]c3ccccc23)cc1OC`: the AC50 was 2.51 µM (active).

Regarding `O=C(CCC(=O)c1cccs1)OCC(=O)N1CCN(C(=O)c2ccco2)CC1`, the activity, negative = inhibition was -6.6% [at 2.29 µM] (inactive).

With `COc1cccc(Cn2c(=O)c(-c3cc(F)cc(F)c3)nc3cnc(N4CCNCC4)nc32)c1`, the half-maximal activity concentration (AC50) was 25.1 µM (active).

For `CCc1ccc(C(C(=O)NCc2ccc(OC)cc2)N(CCOC)C(=O)Cc2cccs2)cc1` (centres undefined), the AC50 was 1 µM (active).

On to `Cc1ccc2nc(-c3ccccc3)cc(C(=O)NCCCn3ccnc3)c2c1`, for which the AC50 was 0.562 µM (active).

For the molecule `CC(C)=NOC[C@@H](O)COCc1ccco1`, the activity, negative = inhibition is -14.7% [at 11.4 µM] (inactive).

On to `O=C(O)c1c[nH]c2c(ccc3[nH]cc(C(=O)O)c(=O)c32)c1=O`, for which the activity, negative = inhibition is -16.3% [at 11.4 µM] (inactive).

In the case of `Cc1ccc(N2C(=O)CC(c3ccsc3)C3=C2CC(C)(C)CC3=O)cc1` (centres undefined), the concentration at half-maximal activity (AC50) was 2.24 µM (active).

For `Cc1cc(C)c(C#N)c(Oc2ccccc2)n1`, the activity, negative = inhibition was -18.2% [at 11.4 µM] (inactive).

As for `COc1ccc2[nH]c3cc4c(=O)c5cc(OC)ccc5[nH]c4cc3c(=O)c2c1`, the activity, negative = inhibition was -0.294% [at 11.4 µM] (inactive).

Take `CNc1cc(N2CCCCCC2)ccc1[N+](=O)[O-]`: the activity, negative = inhibition is -20.1% [at 2.29 µM] (inactive).

`CCN(CC)CCc1nc(-c2ccccc2)no1`: the activity, negative = inhibition was -1.29% [at 25.6 µM] (inactive).

Turning to `Cc1ccc(N2CCN(CCC(=O)O)CC2)cc1`, the activity, negative = inhibition was -4.63% [at 11.4 µM] (inactive).

Regarding `CCOC(=O)C1=C2SCC(=O)N2C(N)=C(C#N)C1`, the AC50 result was “inactive”.

Turning to `O=C(O)c1cc(C(=O)O)nc(C(=O)O)c1`, the activity, negative = inhibition is -8.29% [at 11.4 µM] (inactive).

Consider `CCc1cc2c(Sc3nc4ccccc4s3)ncnc2s1`, for which the activity, negative = inhibition was 6.04% [at 2.29 µM] (inactive).

Take `c1ccc(CCc2nc(-c3ccccc3)no2)cc1`: the AC50 result was “inactive”.

Regarding `O=C(c1cccc(F)c1)N1CCC2(CCCN(Cc3nccs3)C2)CC1`, the AC50 was 10 µM (active).

On to `CC(C)N(Cc1ccccc1)S(=O)(=O)c1n[nH]c(C(C)(C)C)n1`, for which the activity, negative = inhibition was -24.5% [at 11.4 µM] (inactive).

Take `COC(=O)c1ccc(/C=N\NC(=O)c2ccc(C)cc2Cl)cc1`: the AC50 is 3.55 µM (active).

In the case of `CC1=CC(=O)CC(C)(C)[C@]1(O)/C=C\C(C)=C\C(=O)O`, the activity, negative = inhibition is -1.41% [at 11.4 µM] (inactive).

As usually defined, the AC50 is the concentration at which the activity in the assay is half-maximal.

Source of the values: PubChem BioAssay AID1851 (National Center for Advancing Translational Sciences (NCATS), 2009).
